Inconclusive results are not listed. Unmarked numbers belong to inactive results. Calls come from the whole dose curve; as a rule, active = well fitted cell-killing curve with a large enough effect in the repeat runs; inconclusive = weak or mixed curves; inactive = flat fitted curve, though single readings scatter.
Experiment: qHTS RealTime-Glo MT Cell Viability Assay in HepG2 cells - 32 hour (AID 1224877); note: nearly all actives have a fitted effect of over 55% in size
Settings: RealTime-Glo luminescence; series mostly up to 76.8 µM; activity change, negative = cytotoxic: at the top concentration
From the text: U.S. Tox21 Program National Center for Advancing Translational Sciences [NCATS] NIH Chemical Genomics Center [NCGC] U.S. Environmental Protection Agency [EPA] National Institutes of Environmental Health Sciences [NIEHS] National Toxicology Program [NTP] U.S. Food and Drug Administration [FDA] Tox21 Assay Overview: Measure of cell viability is critical in the cell-base assay. Analysis of cell viability is necessary for the characterization of cell responses to cytotoxic drugs and environmental stress. A RealTime-Glo MT Cell Viability Assay to monitor cell viability in real time of continues cell culture during 40 hours of compound treatment was used to screen Tox21 10K library compounds in HepG2 cells. The RealTime-Glo MT Cell Viability Assay is a nonlytic, homogeneous, bioluminescent method to measure cell viability in real time using a simple, plate-based method. The assay involves adding NanoLuc luciferase and a cell-permeant prosubstrate to cells in culture. Viable cells reduce the proprietary prosubstrate to generate a substrate for NanoLuc luciferase. This substrate diffuses from cells into the surrounding culture medium, where it is rapidly used by the NanoLuc Enzyme to produce a luminescent signal. The signal correlates with the number of viable cells, making the assay well suited for cytotoxicity studies.
Tox21 Assay Protocol Summary: The mixture of HepG2 cell suspension and reagents were dispensed at 600cells/6 ul/well in 1536-well tissue culture treated black solid bottom plates using a Multidrop dispenser. After the assay plates were incubated at a 37 C/5% CO2 incubator for 5 hours, 23 nL of compounds dissolved in DMSO, positive and negative controls was transferred to the assay plate by a pintool work station. The plates were incubated at 37 C for 40 hours. The luminescence intensity were measured at 0h, 8h, 16h, 24h, 32h and 40h time points using ViewLux plate reader during compound treatment.
% is set by controls: 0 for no effect and ±100 for the full control effect.

Row | SMILES | activity change, negative = cytotoxic
1 | CC(C)=CCC/C(C)=C/CC/C(C)=C/CCC(=O)OC/C=C(\C)CCC=C(C)C | 0.141% [at 35.3 µM]
2 | O=C=Nc1ccc(Cl)c(Cl)c1 | 1.22%
3 | CCOC(C)=O | 6.66%
4 | CN1CCCN=C1COC(=O)C(O)(c1ccccc1)C1CCCCC1 (stereo not given) | 2.23% [at 35.3 µM]
5 | Cc1ccco1 | 1.04%
6 | NC1[C@H]2CN(c3nc4c(cc3F)c(=O)c(C(=O)O)cn4-c3ccc(F)cc3F)C[C@@H]12 (stereo not given in full) | -7.7% [at 35.3 µM]
7 | CC(C)C(O)(c1ccc(OC(F)(F)F)cc1)c1cncnc1 (stereo not given) | -1.84%
8 | NCCNCCO | -2.64%
9 | CCOC(=O)/C=C/C(=O)OCC | -1.72%
10 | C=C(C)CCCC(C)CCO (stereo not given) | 3.74%
11 | Cc1ccc(C(C)(C)O)cc1 | 0.673%
12 | CCC(=O)C1CC(C(C)C)CC=C1C (stereo not given) | 1.76%
13 | C=C/C(C)=C/C/C=C(\C)CCC=C(C)C | -5.61%
14 | CC(O)c1ccccc1 (stereo not given) | 2.92%
15 | CC[C@]1(O)C[C@H]2CN(CCc3c([nH]c4ccccc34)[C@@](C(=O)OC)(c3cc4c(cc3OC)N(C=O)[C@H]3[C@@](O)(C(=O)OC)[C@H](OC(C)=O)[C@]5(CC)C=CCN6CC[C@]43[C@@H]65)C2)C1 | -23.4% [at 35.3 µM]
16 | C/C=C/C=C/C=O | 1.06%
17 | Nc1cccc2c1CN(C1CCC(=O)NC1=O)C2=O (stereo not given) | 1.32% [at 35.3 µM]
18 | Clc1cc(Cl)nc(Cl)n1 | 3.09%
19 | Cc1cscn1 | -0.806%
20 | Brc1cc(Br)c(Oc2cc(Br)c(Br)cc2Br)cc1Br | -0.365% [at 35.3 µM]

Row | SMILES | activity change, negative = cytotoxic
21 | COC(=O)CS | -0.538%
22 | CCCCCCC(C)(C)C(=O)O | 1.86%
23 | CC(C)Nc1cccnc1N1CCN(C(=O)c2cc3cc(NS(C)(=O)=O)ccc3[nH]2)CC1 | -3.65% [at 35.3 µM]
24 | CCOc1ccccc1O[C@H](c1ccccc1)[C@H]1CNCCO1 | 0.232% [at 35.3 µM]
25 | CC(C)(C)C(=O)C(=O)O | 0.165%
26 | COc1ccccc1Oc1c(NS(=O)(=O)c2ccc(C(C)(C)C)cc2)nc(-c2ncccn2)nc1OCCO | -3.44% [at 35.3 µM]
27 | O=c1cc(-c2ccccc2)oc2ccc3ccccc3c12 | -6.41%
28 | Clc1ccc(Nc2nnc(Cc3ccncc3)c3ccccc23)cc1 | -7.97% [at 35.3 µM]
29 | CC(=O)OCC(=O)NCCCOc1cccc(CN2CCCCC2)c1 | 1.96% [at 35.3 µM]
30 | C[C@@H](O)[C@H]1C(=O)N2C(C(=O)O)=C([C@H]3CCCO3)S[C@H]12 | 0.565% [at 35.3 µM]
31 | O=C(O)c1ccc(OCCCOc2ccc(C(=O)O)cc2)cc1 | 4.16% [at 35.3 µM]
32 | Cc1ccccc1N=C(N)Nc1ccccc1C | 1.37%
33 | COC(=O)CCS | -0.915%
34 | CC(CO)CO | 2.65%
35 | C/C=C\C/C=C/CCCCCCCCOC(C)=O | -2.96%
36 | O=[N+]([O-])c1ccc(Nc2ccc(Nc3ccccc3)c(S(=O)(=O)O)c2)c([N+](=O)[O-])c1 | -0.669%
37 | CNC(=O)c1cnn(-c2nc(N)c3ncn([C@@H]4O[C@H](CO)[C@@H](O)[C@H]4O)c3n2)c1 | -0.183% [at 35.3 µM]
38 | C=CC(=O)[O-].C=CC(=O)[O-].[Zn+2] | -0.269%
39 | CCCCN(CCN(CCCC)C(=O)N1CCOCC1)C(=O)N1CCOCC1 | -10.9% [at 35.3 µM]
40 | Oc1ccc(Cl)c2cccnc12 | -14.6% [at 35.3 µM]

From PubChem BioAssay (Tox21)
